Laboratory results as given in PubChem BioAssay (NCI).
The panel holds about 83,000 compounds, 20% with a hit somewhere; the sample as a whole holds those more often.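 A percent growth of 40 corresponds to 60% growth inhibition; 0 means no net growth; -100 means all cells died. Active threshold: below 10.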 Active and inactive are the calls of the source.

Experiments:
Assay in all cases: NCI-60 one-dose screen, 48 h (100 = growth as untreated, 0 = no growth, -100 = all killed)
Details in all cases: 10 µM unless noted
[1] = system: HCT-15 colon
[2] = system: HT29 colon
[3] = system: SNB-75 CNS
[4] = system: SNB-19 CNS
[5] = system: U251 CNS
[6] = system: PC-3 prostate
[7] = system: SK-MEL-5 melanoma
[8] = system: LOX IMVI melanoma
[9] = system: SK-MEL-28 melanoma
[10] = system: UACC-62 melanoma

Measured: growth

O=C(CSc1nnc(Cc2ccccc2Nc2c(Cl)cccc2Cl)n1-c1ccccc1)N1N=C(c2ccc3ccccc3c2)CC1c1ccc(Cl)cc1 (stereo not given)
inactive: [1] 98.9% | [2] 86.2% | [3] 81% | [4] 95.1% | [5] 98.3% | [6] 87.1% | [7] 104% | [8] 94% | [9] 112%

O=S1(=O)NCCN1CCNc1nccc(-c2c(-c3cccc(O)c3)nc3sccn23)n1
inactive: [1] 127% | [2] 71.6% | [3] 73.3% | [4] 122% | [5] 120% | [6] 78.5% | [7] 94.4% | [9] 31.3%
active: [10] 6.31%

COc1ccc(-c2cc(C(=O)Nc3ccc(Br)cc3)nc3[nH]c(=O)sc23)cc1
active: [7] 8.56% | [10] 8.05%
inactive: [1] 37% | [2] 50.1% | [3] 78.4% | [4] 36.5% | [5] 28.8% | [6] 34.8% | [9] 38.5%

CCNC(=O)c1ccc2c(c1)nc(-c1ccc(Cl)cc1)n2-c1cc(C(C)(C)C)[nH]n1
inactive: [1] 45.2% | [2] 26% | [3] 34.2% | [4] 60.5% | [5] 46.5% | [6] 44% | [7] 11.5% | [10] 38.6% | [9] 41.6%

N/C(=N\OC(=O)c1ccccc1)C(Cc1ccccc1)C(=O)NOC(=O)c1ccccc1 (stereo not given)
inactive: [1] 33.2% | [2] 85.7% | [4] 56.8% | [6] 43% | [7] 72.2% | [10] 71.2% | [9] 89.6%
active: [3] 4.73% | [5] -71%

CC(CN1CCN(CC(C)Nc2ccnc3cc(Cl)ccc23)CC1)Nc1ccnc2cc(Cl)ccc12 (stereo not given)
inactive: [4] 31.6% | [6] 26.2%
active: [1] -1.75% | [2] -19.7% | [3] -26.8% | [5] 0.467% | [7] -97.6% | [8] -86.1% | [9] -91.4%

Cn1c(=O)c2c(nc(N/N=C/c3ccccc3Cl)n2C)n(C)c1=O
inactive: [1] 105% | [2] 93.6% | [3] 93.6% | [4] 108% | [5] 101% | [6] 99.3% | [7] 109% | [8] 98.2% | [9] 122%

CCCCn1cnc2c(SCc3ccc([N+](=O)[O-])cc3)nc(N)nc21
inactive: [1] 88.2% | [2] 98.6% | [3] 95.7% | [4] 86% | [6] 89.8% | [7] 85.8% | [10] 80.4% | [8] 88% | [9] 117%

COC(=O)c1ccc2c(c1)nc(-c1ccc(Cl)cc1)n2-c1cc(C(C)(C)C)[nH]n1
inactive: [1] 69.5% | [2] 23% | [3] 47.3% | [4] 78.3% | [5] 38.2% | [6] 39% | [7] 25.9% | [8] 44.2% | [9] 58%

C=CCOC(=O)C1=C(C)NC2=C(C(=O)CCC2)C1c1ccc(F)cc1 (stereo not given)
inactive: [1] 105% | [2] 101% | [3] 80.3% | [4] 85.2% | [6] 90.1% | [7] 98.8% | [10] 80.6% | [8] 97.1% | [9] 101%

C/C(=N\NC(=O)CSc1nc2ccccc2c(=O)n1CCc1ccc(S(N)(=O)=O)cc1)c1ccc(Br)cc1
inactive: [1] 94.7% | [2] 44.7% | [3] 84.7% | [4] 63.9% | [6] 44.9% | [7] 61.5% | [10] 79% | [8] 63.3% | [9] 79.7%

C=C1C(=O)O[C@H]2[C@H]1CC/C(COC(=O)NCc1ccc(Cn3c(=O)sn(CCCl)c3=O)cc1)=C\CC[C@@]1(C)O[C@@H]21
inactive: [1] 27.6% | [2] 15.1% | [3] 85.5% | [4] 99% | [5] 78.7% | [6] 78.7% | [7] 81.7% | [8] 60.8% | [9] 64.3%

COc1cc(NC(=O)CSc2nc3ccc(Cl)cc3c(=O)n2-c2ccccc2)cc(OC)c1OC
inactive: [1] 99.6% | [2] 110% | [3] 71.6% | [4] 99.9% | [6] 80.6% | [7] 83.8% | [10] 75% | [8] 90.8%

NC(CCC(=O)NC(CS)C(=O)NCC(=O)O)C(=O)O (stereo not given)
inactive: [1] 101% | [2] 106% | [3] 95.6% | [4] 99% | [5] 106% | [6] 81.5% | [7] 102% | [8] 104% | [9] 116%

CCCCCc1c(C)[nH]c(/C=C2\N=C(c3ccc[nH]3)C=C2Oc2ccc(OC)cc2)c1C
active: [1] -93.8% [100 µM] | [2] -64% [100 µM] | [3] -91.6% [100 µM] | [4] -83.1% [100 µM] | [6] -25.7% [100 µM] | [7] -73.6% [100 µM] | [10] -93.5% [100 µM] | [8] -71.9% [100 µM] | [9] -86.9% [100 µM]

CC(C)c1ccc(-c2cnc3nonc3n2)cc1
inactive: [1] 19.3% | [2] 29.8% | [3] 54.3% | [4] 40.7% | [6] 19.3% | [7] 32.5% | [10] 14.2% | [8] 26.1% | [9] 73.9%

CCCCCCCCCCCCNC(=O)N[C@H](C(=O)N[C@H]1/C=C/OCCNC(=O)/C=C/[C@H](C(C)C)NC1=O)C(C)C
inactive: [1] 117% | [2] 34.9% | [3] 46.5% | [4] 47.1% | [5] 43.2% | [6] 51.1% | [7] 46.1% | [8] 55.7% | [9] 46.3%

NC(N)=N/N=C/c1cccc(Cl)c1Cl
inactive: [1] 82.7% | [2] 24% | [3] 63.8% | [4] 85.8% | [6] 89.2% | [7] 85.6% | [10] 90.5% | [8] 76.4% | [9] 99.2%

Oc1ccccc1-c1nnc(COc2ccc(Cl)cc2Cl)o1
inactive: [1] 27.4% | [2] 60.3% | [3] 86.6% | [4] 53.5% | [5] 41.5% | [6] 47.8% | [7] 32.3% | [8] 25.5% | [9] 68.9%

CS(=O)(=O)c1ccc(Cl)c([N+](=O)[O-])c1
inactive: [1] 99.4% | [2] 94.7% | [3] 114% | [4] 105% | [5] 109% | [6] 77.8% | [7] 106% | [8] 88.2% | [9] 127%

c1ccc(-c2ccc(-c3ccccc3)[nH]2)cc1
inactive: [1] 94.8% | [2] 101% | [3] 87.9% | [4] 104% | [5] 105% | [6] 99.8% | [7] 99% | [8] 103% | [9] 107%

O=C1/C=C/[C@@H](O)[C@@H]2C[C@@H](O)C[C@H]2/C=C/CCC[C@H]([C@@H](O)CO)O1
inactive: [1] 95.3% | [2] 80.2% | [3] 84% | [4] 66.5% | [5] 69.1% | [6] 88.7% | [8] 38.7% | [9] 38.8%
active: [7] 4.48%

CN1C(=O)N(C)C2C1NN=c1s/c(=C\c3ccc(Br)cc3)c(=O)n12 (stereo not given)
inactive: [1] 22.8% | [2] 10.7% | [3] 11.4% | [4] 34.9% | [5] 29.3% | [6] 18.3% | [7] 14% | [8] 35.8% | [9] 71.1%

COc1cnc2c(c1)C(=O)c1c-2n(CCCN2CCN(C)CC2)c(=O)c2cc(Cl)ccc12
active: [2] -60.6% | [9] -53.8%
inactive: [1] 41.8% | [3] 38.7% | [4] 46.3% | [5] 45.4% | [6] 40.5% | [7] 65.4% | [8] 38.2%

CCN1C(=O)C(C)C=C(C)C=C1C (stereo not given)
inactive: [1] 99.9% | [2] 111% | [3] 104% | [4] 109% | [5] 111% | [6] 123% | [7] 98.1% | [8] 103% | [9] 116%

COc1cc2ncnc(Nc3ccc(S(=O)(=O)Nc4cc(C)on4)cc3)c2cc1OCCCN1CCN(c2ccc([N+](=O)[O-])cc2)CC1
inactive: [1] 105% | [2] 107% | [3] 91.9% | [4] 100% | [5] 97.1% | [6] 104% | [7] 111% | [8] 96.1% | [9] 112%

O=C(N/N=C/c1ccccc1O)c1ccncc1
inactive: [1] 28.5% | [2] 42.7% | [3] 86.2% | [4] 66.6% | [6] 69.5% | [7] 75.5% | [10] 33.5% | [8] 50.8% | [9] 61.1%

CCSc1cnnc2ccccc12
inactive: [1] 105% | [2] 106% | [3] 89.3% | [4] 106% | [5] 102% | [6] 104% | [7] 107% | [8] 103% | [9] 107%

O=C1CCCN1C(O)CCN(Cc1ccccc1)Cc1ccc(Cl)cc1 (stereo not given)
inactive: [1] 125% | [2] 98.4% | [3] 101% | [4] 104% | [6] 95.1% | [7] 106% | [10] 102% | [8] 97.2% | [9] 115%
